Source: PubChem BioAssay (NCATS)
Records with an inconclusive call do not appear. Entries that show only a call come without a potency. Active and inactive are the calls of the source. Unless noted, calls come from the whole dose curve; as a rule, active = well fitted curve in the direction sought with a large enough effect; inconclusive = small, poorly fitted or top-dose-only effect, or another doubt; inactive = no such curve, though single readings can be large; an effect the other way counts as inactive or inconclusive.

Legend:
[1] = Primary qHTS for inhibitors of La Crosse Virus (LACV) - induced cell death in SH-SY5Y cells (AID 1508616);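 note: top concentration of the series differs between compounds; higher means more rescue of cells from virus-induced death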
Procedure, shortened: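 SH-SY5Y cells (6000/well) plated 24 h, then given compounds by pin transfer and LACV at 0.01 MOI for 6 days at 37C. Viability measured by ATPLite luminescence, normalized to infected DMSO and uninfected DMSO.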

[2] = molecular target: Calcium and integrin-binding protein 1 (Homo sapiens) (UniProt Q99828); assay: Validation qHTS for Identification of Calcium Integrin Binding protein 1 (CIB1) Competitor (AID 1508618)
Chain of Calcium and integrin-binding protein 1 (Homo sapiens) (Q99828 whole entry, looked up): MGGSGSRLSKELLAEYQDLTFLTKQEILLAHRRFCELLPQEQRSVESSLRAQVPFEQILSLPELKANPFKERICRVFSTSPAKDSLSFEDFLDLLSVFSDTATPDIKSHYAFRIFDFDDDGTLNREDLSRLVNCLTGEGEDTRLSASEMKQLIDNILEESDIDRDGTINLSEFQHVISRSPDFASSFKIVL
Procedure, shortened: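 Displacement of FITC-alphaIIb peptide (100 nM) from CIB1-GST (1 uM) is monitored by polarization in quantitative HTS format; buffer carries 5 mM CaCl2 and 125 mM NaCl at pH 7.4, incubations are at room temperature.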

[3] = molecular target: Calcium and integrin-binding protein 1 (Homo sapiens) (UniProt Q99828); assay: Primary qHTS for Identification of Calcium Integrin Binding Protein 1 (CIB1) Competitor (AID 1508620);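 note: GST tagged CIB1 binding a fluorescein labelled alphaIIb integrin peptide tracer; top concentration of the series differs between compounds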
Procedure, shortened: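 Fluorescence polarization competition: GST-tagged CIB1 (1 uM final) preincubated with compound 15 min at room temperature, then FITC-labelled alphaIIb peptide (100 nM final) added. After 15 min at room temperature, polarization read at Ex 480/Em 540.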

[4] = Primary qHTS for small molecule stabilizers of the endoplasmic reticulum resident proteome: Secreted ER Calcium Modulated Protein (SERCaMP) assay (AID 1508630)
Procedure, shortened: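 GLuc-SERCaMP-expressing SH-SY5Y cells, pretreated 16 h with compound, are challenged with thapsigargin to empty ER calcium stores; after 4 h, coelenterazine is added directly to the medium and luminescence is imaged.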

[5] = A High-Content qHTS Against Drug Library for the Identification of Small Molecules that Inhibit DYT1 Early Onset Primary Dystonia-Associated Cell Pathology (AID 1645839; calls by dose curve)
Procedure, shortened: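 Flp-In T-REx 293 cells with tetracycline-inducible EGFP-delE hTOR1A (WT EGFP-hTOR1A as reference), 800 cells/well; compound added with tetracycline, 48 h at 37 C. Fixed, permeabilized cells imaged; %pathology (punctate TorsinA) primary, cell count counterscreen.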

[6] = molecular target: Cytochrome P450 2D6 (Homo sapiens) (UniProt P10635); assay: Cytochrome P450 family 2 subfamily D member 6 (CYP2D6) small molecule antagonists: luciferase biochemical (cell-free) qHTS assay (AID 1645840; active = well fitted curve in the direction sought with a large enough effect in the repeat runs; an effect the other way counts as inactive or inconclusive; note: nearly all actives have a fitted effect of over 55% in size; note: potency is the fitted concentration of half-maximal effect)
Chain of Cytochrome P450 2D6 (Homo sapiens) (P10635 whole entry, looked up): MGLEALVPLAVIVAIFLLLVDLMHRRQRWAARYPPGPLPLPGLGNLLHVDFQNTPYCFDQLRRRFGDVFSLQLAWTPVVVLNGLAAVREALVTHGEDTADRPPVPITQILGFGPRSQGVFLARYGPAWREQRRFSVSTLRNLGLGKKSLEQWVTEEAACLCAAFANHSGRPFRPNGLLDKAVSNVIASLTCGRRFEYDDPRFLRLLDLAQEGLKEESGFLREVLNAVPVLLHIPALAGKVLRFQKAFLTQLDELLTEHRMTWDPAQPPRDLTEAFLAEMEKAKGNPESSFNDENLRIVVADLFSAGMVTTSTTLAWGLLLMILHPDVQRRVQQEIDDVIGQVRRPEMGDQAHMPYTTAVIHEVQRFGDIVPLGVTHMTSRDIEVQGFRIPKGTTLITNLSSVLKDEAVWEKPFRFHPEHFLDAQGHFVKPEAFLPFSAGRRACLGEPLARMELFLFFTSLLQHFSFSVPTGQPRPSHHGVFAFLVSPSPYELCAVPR
Procedure, shortened: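 P450-Glo luminescent screen: recombinant CYP2D6 enzyme–proluciferin substrate mix preincubated with compound 10 min at room temperature, then NADPH regeneration added for 1 h at room temperature. Detection reagent added for 20 min; luciferin light read as relative luminescence units.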

[7] = molecular target: Cytochrome P450 2C9 (Homo sapiens) (UniProt P11712); assay: Cytochrome P450 family 2 subfamily C member 9 (CYP2C9) small molecule antagonists: luciferase biochemical (cell-free) qHTS assay (AID 1645842; active = well fitted curve in the direction sought with a large enough effect in the repeat runs; an effect the other way counts as inactive or inconclusive; note: nearly all actives have a fitted effect of over 55% in size)
Chain of Cytochrome P450 2C9 (Homo sapiens) (P11712 whole entry, looked up): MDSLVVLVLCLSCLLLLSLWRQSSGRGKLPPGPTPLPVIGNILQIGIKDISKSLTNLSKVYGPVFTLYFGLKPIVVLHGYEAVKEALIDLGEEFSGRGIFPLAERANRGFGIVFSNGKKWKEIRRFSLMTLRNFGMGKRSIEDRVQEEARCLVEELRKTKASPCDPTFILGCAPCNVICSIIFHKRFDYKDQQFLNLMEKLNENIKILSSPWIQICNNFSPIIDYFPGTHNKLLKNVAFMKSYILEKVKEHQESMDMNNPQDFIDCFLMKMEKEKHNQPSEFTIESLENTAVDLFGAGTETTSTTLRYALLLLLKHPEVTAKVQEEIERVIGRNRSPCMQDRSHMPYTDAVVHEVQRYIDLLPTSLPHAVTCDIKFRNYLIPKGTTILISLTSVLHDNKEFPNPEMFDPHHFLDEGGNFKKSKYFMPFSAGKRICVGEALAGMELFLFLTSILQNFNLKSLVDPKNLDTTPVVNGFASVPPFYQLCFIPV
Procedure, shortened: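 Luminescence, after 20 min with luciferin detection reagent, reflected CYP2C9 turnover during a 1 h NADPH-driven reaction at 37C. Enzyme-substrate mix contained 0.4% bovine serum albumin and was preincubated with compound 10 min at room temperature.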

[8] = Cytotoxicity counterscreen for inhibitors of SARS-CoV-2 cell entry (AID 1645845; calls by dose curve; note: nearly all actives have a fitted effect of over 50% in size)
Procedure, shortened: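 HEK293-ACE2 cells (Expi293F stably expressing human ACE2) seeded overnight, then compound for 1 h plus 48 h at 37C. Viability as ATP content by luminescence; normalized to wells with cells and media-only wells.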

[9] = Primary qHTS to identify inhibitors of SARS-CoV-2 cell entry (AID 1645846; calls by dose curve; note: nearly all actives have a fitted effect of over 45% in size); conditions: activity change, negative = inhibition: at 57.1 µM (top of the series) unless noted
Procedure, shortened: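 HEK293 cells stably expressing human ACE2, pre-treated 1 h with compound, then infected with MLV particles pseudotyped with Wuhan-Hu-1 spike (C-terminal 19-aa truncation). Luciferase luminescence after 48 h at 37 °C, normalised to spike PP and bald PP.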

Papain (Carica papaya) = Papain (Carica papaya) (UniProt P00784); assay: Primary qHTS assay for inhibitors of the protease papain (AID 1645873);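 note: papain turnover of Z-FR-AMC read as the AMC fluorescence gain over 10 min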
Chain of Papain (Carica papaya) (P00784 whole entry, looked up, the tested form may be a part): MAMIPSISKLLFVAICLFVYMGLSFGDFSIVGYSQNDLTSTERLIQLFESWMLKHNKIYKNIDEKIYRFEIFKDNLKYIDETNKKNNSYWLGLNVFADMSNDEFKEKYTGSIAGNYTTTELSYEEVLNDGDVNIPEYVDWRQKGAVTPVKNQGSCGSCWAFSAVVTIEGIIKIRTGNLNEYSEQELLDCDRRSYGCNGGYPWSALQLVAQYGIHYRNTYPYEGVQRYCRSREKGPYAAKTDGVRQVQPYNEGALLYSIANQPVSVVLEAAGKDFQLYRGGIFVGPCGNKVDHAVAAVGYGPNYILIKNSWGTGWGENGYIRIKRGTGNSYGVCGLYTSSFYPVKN

[10] = Primary qHTS for inhibitors of nuclear receptor binding SET domain protein 2 (NSD2) in an isogenic RCH-ACV NSD2 p.E1099K mutant (9B) (AID 1645876); note: nearly all actives have a fitted effect of over 70% in size
[11] = Primary qHTS for inhibitors of nuclear receptor binding SET domain protein 2 (NSD2) in an RCH-ACV wild type WT cells (2C) (AID 1645877); note: nearly all actives have a fitted effect of over 70% in size
[12] = Counterscreen qHTS for small molecule stabilizers of the endoplasmic reticulum resident proteome: GLuc-NoTag assay (AID 1508627);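 note: SH-SY5Y cells given compound then 100 nM thapsigargin to empty ER calcium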
Procedure, shortened: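 SH-SY5Y cells stably expressing constitutively secreted GLuc without SERCaMP tag, exposed to compound for 19 hr, then to 100 nM thapsigargin for 4 hr at 37C. Medium luciferase was read by coelenterazine luminescence without lysis.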

[13] = Cell Viability qHTS for small molecule stabilizers of the endoplasmic reticulum resident proteome (AID 1508629); conditions: cell viability counter-screen, 100 nM thapsigargin for final 4 h;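 note: compound exposure about 46 h in total before the viability read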
Excerpt: Assay Provider: Brandon K. Harvey Ph.D.
National Institute on Drug Abuse, National Institutes of Health, Baltimore, MD
Endoplasmic reticulum (ER) dysregulation is associated with human pathologies including neurodegenerative, cardiovascular, muscular, and diabetic conditions. Maintenance of ER calcium is critical for functions of the ER and its depletion can lead to loss of ER resident proteins, in a process termed exodosis. Therapeutic compounds capable of attenuating the redistribution of ER proteins under pathological conditions may slow or stop disease progression. To identify such compounds, we performed a quantitative high-throughput screen (qHTS) using the SERCaMP assay, which monitors secretion of ER resident proteins triggered by calcium depletion.
SERCaMP was initially developed as a reporter of ER calcium homeostasis using a Gaussia luciferase with a modified signal peptide and carboxy-terminus (GLuc-SERCaMP), modifications that confer secretion of the reporter in response to ER calcium depletion (Henderson et al., 2014). The assay was used to screen 9,501 compounds, including a collection of drugs approved by the FDA (US), EMA (EU), NHI (Japan), and HC (Canada) regulatory agencies (Huang et al., 2011). Since the SERCaMP reporter reflects the exodosis phenomenon (Trychta et al., 2018a), compounds identified in the screen have the potential to prevent exodosis by different mechanisms such as stabilizing ER calcium or augmenting ERS retrieval.
1. Henderson, M.J., Wires, E.S., Trychta, K.A., Richie, C.T., and Harvey, B.K. (2014). SERCaMP: a carboxy-terminal protein modification that enables monitoring of ER calcium homeostasis. Mol Biol Cell 25, 2828-2839.
2. Huang, R., Southall, N., Wang, Y., Yasgar, A., Shinn, P., Jadhav, A., Nguyen, D.T., and Austin, C.P. (2011). The NCGC pharmaceutical collection: a comprehensive resource of clinically approved drugs enabling repurposing and chemical genomics. Sci Transl Med 3, 80ps16.
3. Trychta, K.A., Back, S., Henderson, M.J., and Harvey, B.K. (2018a). KDEL Receptors Are Differentially Regulated to Maintain the ER Proteome under Calcium Deficiency. Cell Rep 25, 1829-1840 e1826.
SEQUENCE No. (1, 2, 3, etc.); […] (e.g., Cells, Incubation, Reagent, etc.); VALUE and DESCRIPTION.
1; Reagent; 5 uL; 1000 SH-SY5Y cells per wells
3; Compound; 23 nL; Control inhibitor / compound library
5; Reagent; 100 nM; Thapsigargin
7; Reagent; 5 uL; CellTiter-Glo (Promega)
8; Time; 10 min; room temperature
9; Detection; Luminescence; ViewLux imaging system
NOTES (numbers refer to sequence above)
1; SH-SY5Y human neuroblastoma cells stably expressing GLuc-SERCaMP (SH-SY5Y-GLuc-ASARTDL) cells were seeded in 1,536 well white tissue culture treated plates (Corning, Cat# 7464) in DMEM-high glucose-sodium pyruvate (ThermoFisher Scientific, Cat #10569) supplemented with 10% bovine growth serum (Hyclone), 10 U/ml penicillin (Gibco), 10 ug/ml streptomycin (Gibco), and 20 mM HEPES.
2; Assay plates were incubated for 5 hr at 37C in a humidified incubator containing 5% CO2.
3; qHTS libraries (23 nl, final concentrations of 1.53 uM, 7.67 uM, 38.3 uM) or controls (neutral control: DMSO, positive control: dantrolene) were added using a Kalypsis pin-tool Robotic System equipped with 1536 pinheads.
4; Cells were then incubated for 42 hours at 37C, 5% CO2.
5; Thapsigargin was added at 100 nM to deplete ER calcium stores.
6; Cells were incubated for 4 hr (37C, 5% CO2).
7; Cell viability was measured using the CellTiter-Glo Luminescent Cell Viability Assay (Promega). Briefly, an equal volume of reagent was added to each well. Plates were rotated for 2 min.
8; Assay plates were incubated for 10 min at room temperature.
9; Luminescence was measured using a ViewLux CCD imaging system (Perkin Elmer) equipped with clear filters.

[14] = Confirmatory qHTS for small molecule stabilizers of the endoplasmic reticulum resident proteome: Secreted ER Calcium Modulated Protein (SERCaMP) assay (AID 1508628); note: potency is the fitted concentration of half-maximal effect; nearly all actives have a fitted effect of over 40% in size
Procedure, shortened: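 SH-SY5Y cells stably expressing GLuc-SERCaMP, treated 16 h with compound (primary 1.53, 7.67, 38.3 uM; confirmation 11 concentrations, up to 76.6 uM), then 100 nM thapsigargin for 4 h. Secreted Gaussia luciferase in medium read by coelenterazine luminescence.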

Compound	outcome [1]	outcome [2]	Potency [3]	outcome [4]	outcome [5]	Potency [6]	Potency [7]	Potency [8]	Potency [9]	activity change, negative = inhibition [9] [%]	outcome (Papain (Carica papaya))	Potency [10]	Potency [11]	Potency [12]	max response [13]	Potency [14]
COc1ccc(C(=O)N2CCCC2=O)cc1	inactive	inactive	inactive	inactive	inactive	inactive	inactive	inactive	inactive	9.75	inactive	inactive	inactive			
CN1C2CCC(C)(C)C1CC(OC(=O)C(O)(c1cccs1)c1cccs1)C2 (stereo not drawn)	inactive		inactive			13.8 µM (active)	inactive							inactive	-12.1% (inactive)	
OC(c1ccccc1)(c1ccccc1)C1CCNCC1	inactive		inactive		inactive		inactive					inactive		inactive	-6.14% (inactive)	15.8 µM (active)
O=C(O)c1nn(Cc2ccc(Cl)cc2Cl)c2ccccc12	inactive	inactive	inactive	inactive	inactive	inactive	inactive	inactive		-33.8		inactive	inactive			
